Screening data deposited in PubChem by National Center for Advancing Translational Sciences (NCATS).
TDP1 cell CPT: DT40-hTDP1 cell growth loss with CPT | chicken DT40 Tdp1-/-;hTDP1 cells + 20 nM CPT, ATP luminescence, 48 h | Potency, µM (series often up to 46.2 µM), for the others: at the highest dose activity change, negative = growth inhibition, actives largely listed as inhibitors | 420,000 tested, 12% active; also: potency is read from the fitted curve at half-maximal effect; % is scaled to controls: 0 for no effect and ±100 for the full control effect; nearly all actives have a fitted effect of over 55% in size
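Chicken DT40 Tdp1-/- cells complemented with human TDP1, 400 cells/well, exposed to compounds plus 20 nM camptothecin for at least 48 h at 37 C; viability read as ATP content by CellTiter-Glo luminescence.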
IL1B secr inh: blocks inflammasome-driven IL-1 beta release | activity change, % at 57.5 µM | 360,000 tested, 4.7% active | AID 743279 | THP-1 LPS/ATP IL-1B secretion, AlphaLISA, 16 h; active compounds read low; in the data active = activity change below about -50%; inconclusive = mostly about -30% to -49%; also: % is scaled to controls: 0 for no effect and ±100 for the full control effect
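THP-1 cells pretreated 1 hr with compounds (up to 57.5 uM final), then stimulated with LPS (250 ng/mL final) plus ATP (1.25 mM final); secreted IL-1B measured by AlphaLISA after 16 hr, decreased signal indicating inhibition.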
DRD3 agonist: D3 dopamine receptor (human) agonism; P35462; D3R DiscoveRx beta-arrestin cells, luminescence, 90 min; max activation, %; 410,000 tested, 0.58% active; AID 652048; in the data active = max activation above about 30%; also: 0% is about no effect
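Cells at 1500/well, incubated overnight, then treated with pinned compounds (dopamine as control) for 90 min at 37 degrees C. DiscoveRx reagent added for 30 - 60 minutes at room temperature; luminescence read.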
TDP1 cell noCPT: qHTS for Inhibitors of human tyrosyl-DNA phosphodiesterase 1 (TDP1): qHTS in cells in absence of CPT; DT40 Tdp1-/- hTDP1 cells, no CPT, ATP luminescence, 48 h; 420,000 tested, 15% active; Potency, µM (highest dose often 46.2 µM), for inactives: at the top dose activity change, negative = growth inhibition, most hits filed as inhibitors; AID 686978, 2013; also: potency is read from the fitted curve at half-maximal effect; % is scaled to controls: 0 for no effect and ±100 for the full control effect; nearly all actives have a fitted effect of over 55% in size
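A cellular qHTS used chicken DT40 cells lacking endogenous Tdp1 but carrying stably transfected human TDP1. Compounds were applied without camptothecin, and cell growth kinetics were judged by ATP-dependent luminescence after ≥48 hr.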
D3 antag: blocks the human D3 dopamine receptor; 360,000 tested, 2.5% active; D3R cells, DiscoveRx beta-arrestin luminescence, antagonist mode; active compounds read low; max response, negative = inhibition, %; in the data active = max response below about -50%; inconclusive = no clear call, values can overlap the other calls; also: % is scaled to controls: 0 for no effect and ±100 for the full control effect
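Cells expressing the human receptor were seeded at 1500 cells/well, incubated overnight at 37 degrees C in 5% CO2, then exposed to library compounds with dopamine controls for 90 minutes at 37 degrees C before luminescent detection.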
ClpP mod: qHTS Assay for Activators of ClpP. 340,000 tested, 1.9% active. Potency, µM (series often up to 57.5 µM), for inactives: at the top dose activity change, negative = active. AID 651965, 2013. purified B. subtilis ClpP, FRET peptide cleavage, 20 min. ATP-dependent Clp protease proteolytic subunit (Bacillus subtilis (strain 168)), P80244; active = well fitted falling curve with a large enough effect; inconclusive = small, poorly fitted or top-dose-only effect; inactive = no such curve, though single readings can be large or run the other way; also: potency is read from the fitted curve at half-maximal effect; the source files actives as falling curves though it sought activators and does not explain the sign; nearly all actives have a fitted effect of over 65% in size
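Purified B. subtilis ClpP, 10 microg/mL final in Tris/HCl pH8 with KCl, BSA, glycerol and Tween-20, cleaved an Abz/nitrotyrosine-quenched decapeptide. Fluorescence (ex 320, em 430) was read at 0 and 20 min at room temperature. Delta was normalized to 5.8 microM ADEP and DMSO/no-enzyme controls.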
The depositor's hits bear a star; ? = inconclusive; . = no result shown. Sampled rows, rich in hits. Any-hit rate of the full collection: about 21%. Unless noted, calls follow the shape of the dose curve; as a rule, active = well fitted inhibition curve with a large enough effect; inconclusive = small, poorly fitted or top-dose-only effect; inactive = flat fitted curve, though single readings scatter.

SMILES | TDP1 cell CPT | IL1B secr inh | DRD3 agonist | TDP1 cell noCPT | D3 antag | ClpP mod
CC(NC(=O)CCc1nnc(-c2ccc(-c3ccccc3)cc2)o1)c1nccs1 (stereo not drawn) | 25.9µM* | -15.2 | 16.7 | 20.6µM* | -13.4 | .
CCOC(=O)c1ccc(O)c(-n2cc3c(c2-c2ccccc2)c(=O)n(C)c(=O)n3C)c1 | ? | 22.7 | -5.9 | 14.6µM* | -10.8 | -9.8%
COc1ccc(Cn2c(=O)c3ccccc3n3c(-c4cccc(OC)c4OC)nnc23)cc1 | ? | . | 6.2 | 16.4µM* | . | -15.7%
CC(NC(=O)c1sc2cc([N+](=O)[O-])ccc2c1Cl)C(C)(C)C (stereo not drawn) | 5.17µM* | ? | 4.2 | 4.11µM* | 16.9 | 0.7%
CC1(C)CC(=O)C/C(=N/NC(=O)COc2ccc(Cl)cc2Cl)C1 | -4.6% | -17.9 | 5.4 | -9.0% | 15.8 | -2.6%
COCC1CCCN(Cc2nc(C(c3ccccc3)c3ccccc3)no2)C1 (stereo not drawn) | ? | -4.2 | -12.9 | 18.4µM* | -1.6 | .
O=C(c1ccccc1)N1CCCCC1 | -4.8% | 16.1 | 2.0 | 0.6% | 15.6 | 2.1%
O=C(/C=C/c1cccc([N+](=O)[O-])c1)Nc1ccc(Cl)cn1 | ? | -8.0 | -6.1 | 2.59µM* | -1.0 | 1.9%
O=C(NCCC1=CCCCC1)C1CC(=O)N(Cc2ccccc2)C1 (stereo not drawn) | -3.4% | 7.3 | -14.4 | -3.5% | -15.0 | 0.4%
CC(=O)Nc1ccc(NC(=O)CCc2c(C)nc3c(c(C)nn3-c3ccccc3)c2C)cc1 | -16.4% | . | -8.3 | -23.8% | . | 4.6%
CCOc1ccc(Cl)cc1-c1cc(C(=O)NCc2ccccc2)[nH]n1 | 11.6µM* | ? | -16.1 | ? | -18.7 | -6.8%
O=C(c1cc2nc(-c3ccccc3)cc(C(F)(F)F)n2n1)N1CCCC1 | -17.6% | -28.1 | 2.3 | 2.6% | -7.0 | -2.7%
CN(C)CCNC(=O)C(=O)NCC(c1cccnc1)N1CCN(c2ccccc2)CC1 (stereo not drawn) | 7.4% | . | 4.6 | -23.3% | . | -0.1%
NC(=O)C1(Nc2ccc(C(=O)O)cc2)CCCC1 | 2.9% | 2.2 | -4.2 | -2.6% | -14.9 | 11.2µM*
COc1cc(-c2c(CCO)sc3ccccc23)cc(OC)c1OC | 6.51µM* | 129.7 | 4.8 | 6.51µM* | -3.7 | -3.0%
O=C(Cn1c(C(F)(F)F)nc2ccccc21)Nc1ccccc1N1CCOCC1 | -23.8% | 17.6 | 3.9 | -26.2% | 3.6 | 2.4%
O=C(NCCC1=CCCCC1)C1CCN(S(=O)(=O)c2cccc(C(F)(F)F)c2)CC1 | ? | -1.7 | 0.6 | ? | -11.7 | 0.3%
O=C(Nc1cccc(C(=O)O)c1)/C(=C\c1ccccc1Cl)NC(=O)c1ccco1 | -10.4% | 2.1 | 1.1 | 9.3% | -3.2 | 21.9%
COc1ccc(OCC(=O)NCc2ccc3c(c2)CCN3C(=O)c2ccc(F)cc2)cc1 | -29.3% | . | -8.8 | ? | . | -2.3%
COc1ncc(-c2ccc(N3C(c4ccsc4)=Cc4ccc(F)cc4C3CC(=O)c3ccco3)cc2)cn1 (stereo not drawn) | ? | 13.7 | 3.4 | ? | 20.4 | -4.6%
CCN(CC)S(=O)(=O)c1ccc(C(=O)NCCSc2c(-c3ccc(F)cc3)[nH]c3ccccc23)cc1 | 8.2µM* | . | -3.8 | 6.51µM* | . | -6.4%
Cc1ccc(Nc2nc(C)cc(C)n2)c(Br)c1 | -0.1% | 6.2 | -4.1 | -14.9% | 20.9 | 1.3%
O=[N+]([O-])c1nn(-c2ccc3c(c2)OCCO3)n(O)c1=NCc1ccc(F)cc1 | ? | -75.6* | 5.2 | ? | -6.6 | -1.9%
O=S(=O)(c1ccc(NC(=S)N2CCOCC2)cc1)N1CCCCC1 | -28.7% | 31.0 | -6.6 | 14.6µM* | -14.1 | 0.4%
CCOc1cc(CNc2ccc(N3CCOCC3)cc2)cc(Br)c1OCC | ? | ? | 37.4* | 16.4µM* | 16.1 | 1.7%
SMILES | TDP1 cell CPT | IL1B secr inh | DRD3 agonist | TDP1 cell noCPT | D3 antag | ClpP mod
COc1ccc(C(=O)CN(CCC(=O)O)S(=O)(=O)c2ccc([N+](=O)[O-])cc2)cc1 | 12.8% | 40.8 | -12.3 | 3.0% | 4.9 | 0.5%
CCOc1ccccc1C(=O)N1CC(=O)Nc2ccc(Cl)cc2C1c1ccccc1 (stereo not drawn) | 20.6µM* | . | -3.9 | ? | . | -1.9%
O=C(COC(=O)/C=C/c1cccs1)Nc1nc(-c2cccc(Br)c2)cs1 | ? | -26.2 | -1.2 | -23.4% | 36.9 | -5.9%
CCSc1nn(CC(=O)Nc2cccc(CC)c2)c(N)c1S(=O)(=O)c1ccccc1 | ? | . | 0.7 | 14.6µM* | . | -2.5%
Cc1ccc(-c2nc(NCCCN(C)C)c3ccccc3n2)cc1 | -4.1% | ? | -2.0 | ? | -12.4 | -13.9%
CCc1ccc2nc(SCC(=O)Nc3ccccc3N3CCOCC3)c(C#N)cc2c1 | 4.61µM* | 9.2 | -5.5 | 4.11µM* | 4.8 | .
Cc1cc(-c2ccn[nH]2)c(C)s1 | -6.0% | -17.6 | 6.7 | 3.9% | -2.7 | -1.6%
Cc1ccc(S(=O)(=O)CCc2nnc(NC(=O)c3ccccn3)s2)cc1 | ? | 0.0 | -14.2 | 20.6µM* | ? | -3.8%
COc1cc(NC(=O)c2nc3cc(C)c(C)cc3n(C)c2=O)cc(OC)c1OC | 12.1% | . | 3.2 | 6.0% | . | -0.2%
O=C(CSc1nnc(-c2cccc(Cl)c2)o1)N1CCc2ccccc21 | 1.1% | . | 2.6 | 11.3% | . | -3.3%
CC(=O)NC(CC(=O)OC(C)C(=O)Nc1ccc(Cl)cn1)c1ccccc1 (stereo not drawn) | -2.7% | 3.4 | -19.2 | -11.9% | -8.0 | -0.2%
O=C1N/C(=N/NC(=O)c2cccc3ccccc23)S/C1=C\c1ccccc1OCc1ccccc1 | ? | 18.9 | 5.6 | ? | -58.6* | 0.8%
Cc1ccc(Sc2c([N+](=O)[O-])c(=O)n(C)c3ccccc23)cc1 | 14.6µM* | 2.9 | -27.5 | 13µM* | -71.5* | -1.2%
COc1cccc(CNC(=O)CN2C(=O)N(c3ccc(C)cc3C)S(=O)(=O)c3ccccc32)c1OC | ? | . | 6.1 | 20.6µM* | . | -1.1%
